Results: the supplement of paper PMC11732987, “Enantioselective OTUD7B fragment discovery through chemoproteomics screening and high-throughput optimisation” (Communications Chemistry, 2025)

Columns and labels:
Assay in all cases: log2 ratio of Biotin-Ahx-Ub-VS probe labelling (fragment/DMSO); higher = less target engagement (more negative = stronger competition), active = hit call of the paper (q ≤ 0.05, log2 ratio ≤ -1)
Conditions in all cases: compound concentration: 200 uM; treatment time: 3 h
OTUD6B = biological target: T1, OTUD6B (UniProt Q8N6M0)
T1 sequence (whole entry): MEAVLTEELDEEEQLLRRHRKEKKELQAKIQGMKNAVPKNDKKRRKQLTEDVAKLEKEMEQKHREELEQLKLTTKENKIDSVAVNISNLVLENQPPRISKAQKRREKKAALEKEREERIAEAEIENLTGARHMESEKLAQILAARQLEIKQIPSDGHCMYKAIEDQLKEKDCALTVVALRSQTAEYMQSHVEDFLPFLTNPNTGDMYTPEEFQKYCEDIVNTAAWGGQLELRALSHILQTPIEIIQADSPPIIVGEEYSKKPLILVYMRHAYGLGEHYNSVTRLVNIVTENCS
How it was run: (§1)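 Fragment (200 µM) or vehicle was incubated for 3 h with triplicate HEK293T lysate samples of 495 µg, which were then treated with Biotin-Ahx-Ub-VS at 0.5 µM final for 1 h. Labelled DUBs were enriched on NeutrAvidin, digested with LysC and trypsin, and analysed by diaPASEF LC-MS/MS. Values are average log2 fragment/vehicle ratios from an unpaired t-test on global-median-normalised Spectronaut label-free quantities, using proteins with ≥2 unique peptides.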

OTUD7B = biological target: T2, OTUD7B (UniProt Q6GQQ9)
T2 sequence (whole entry): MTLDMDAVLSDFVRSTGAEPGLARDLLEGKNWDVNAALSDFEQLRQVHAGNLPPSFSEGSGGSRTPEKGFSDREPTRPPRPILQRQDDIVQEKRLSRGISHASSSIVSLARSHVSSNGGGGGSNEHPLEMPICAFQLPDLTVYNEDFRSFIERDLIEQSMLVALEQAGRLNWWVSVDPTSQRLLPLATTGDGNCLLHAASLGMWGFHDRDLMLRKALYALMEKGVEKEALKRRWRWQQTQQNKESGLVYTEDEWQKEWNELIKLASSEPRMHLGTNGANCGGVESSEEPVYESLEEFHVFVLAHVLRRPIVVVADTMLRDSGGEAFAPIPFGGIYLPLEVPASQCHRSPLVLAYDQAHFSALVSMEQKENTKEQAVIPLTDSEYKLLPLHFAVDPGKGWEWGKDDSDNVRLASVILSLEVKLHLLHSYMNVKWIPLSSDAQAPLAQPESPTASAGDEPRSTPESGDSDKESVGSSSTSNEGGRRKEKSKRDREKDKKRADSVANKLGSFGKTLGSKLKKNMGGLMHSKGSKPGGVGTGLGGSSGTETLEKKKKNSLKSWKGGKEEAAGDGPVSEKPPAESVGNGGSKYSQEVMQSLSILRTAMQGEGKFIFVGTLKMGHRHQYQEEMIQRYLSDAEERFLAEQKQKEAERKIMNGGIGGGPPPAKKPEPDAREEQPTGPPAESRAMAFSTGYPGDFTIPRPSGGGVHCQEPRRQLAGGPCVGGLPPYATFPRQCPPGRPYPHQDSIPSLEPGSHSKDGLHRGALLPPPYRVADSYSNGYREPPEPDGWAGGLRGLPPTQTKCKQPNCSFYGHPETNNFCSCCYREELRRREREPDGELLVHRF
How it was run: as §1

PRPF8 = PRPF8 (UniProt Q6P2Q9)
How it was run: as §1

PSMD7 = biological target: T3, PSMD7 (UniProt P51665)
T3 sequence (whole entry): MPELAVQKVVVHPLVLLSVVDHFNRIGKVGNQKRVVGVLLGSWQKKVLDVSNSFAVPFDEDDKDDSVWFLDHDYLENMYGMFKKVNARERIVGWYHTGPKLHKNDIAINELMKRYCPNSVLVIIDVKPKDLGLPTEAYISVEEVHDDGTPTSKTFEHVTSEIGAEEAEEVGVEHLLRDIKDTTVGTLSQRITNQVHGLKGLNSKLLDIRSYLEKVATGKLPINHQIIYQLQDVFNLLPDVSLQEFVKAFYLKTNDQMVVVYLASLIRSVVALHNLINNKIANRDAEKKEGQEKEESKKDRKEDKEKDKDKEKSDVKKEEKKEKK
How it was run: as §1

UCHL1 = UCHL1 (UniProt P09936)
How it was run: as §1

UCHL3 = biological target: T4, UCHL3 (UniProt P15374)
T4 sequence (whole entry): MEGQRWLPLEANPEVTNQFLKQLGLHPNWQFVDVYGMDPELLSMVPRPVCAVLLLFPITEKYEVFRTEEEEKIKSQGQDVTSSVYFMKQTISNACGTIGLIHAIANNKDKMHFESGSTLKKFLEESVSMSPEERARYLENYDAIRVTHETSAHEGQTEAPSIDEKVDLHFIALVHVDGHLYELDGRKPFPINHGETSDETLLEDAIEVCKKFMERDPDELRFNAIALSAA
How it was run: as §1

UCHL5 = biological target: T5, UCHL5 (UniProt Q9Y5K5)
T5 sequence (whole entry): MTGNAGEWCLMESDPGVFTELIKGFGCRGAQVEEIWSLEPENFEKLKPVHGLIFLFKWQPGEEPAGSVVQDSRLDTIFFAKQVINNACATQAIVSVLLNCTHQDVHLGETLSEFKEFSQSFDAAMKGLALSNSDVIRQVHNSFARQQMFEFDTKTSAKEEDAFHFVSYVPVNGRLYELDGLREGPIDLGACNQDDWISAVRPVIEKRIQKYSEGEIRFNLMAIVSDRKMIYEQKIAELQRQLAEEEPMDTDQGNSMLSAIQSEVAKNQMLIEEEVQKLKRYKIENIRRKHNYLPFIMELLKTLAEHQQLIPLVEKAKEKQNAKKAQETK
How it was run: as §1

USP10 = USP10 (UniProt Q14694)
How it was run: as §1

USP15 = biological target: T6, USP15 (UniProt Q9Y4E8)
T6 sequence (whole entry): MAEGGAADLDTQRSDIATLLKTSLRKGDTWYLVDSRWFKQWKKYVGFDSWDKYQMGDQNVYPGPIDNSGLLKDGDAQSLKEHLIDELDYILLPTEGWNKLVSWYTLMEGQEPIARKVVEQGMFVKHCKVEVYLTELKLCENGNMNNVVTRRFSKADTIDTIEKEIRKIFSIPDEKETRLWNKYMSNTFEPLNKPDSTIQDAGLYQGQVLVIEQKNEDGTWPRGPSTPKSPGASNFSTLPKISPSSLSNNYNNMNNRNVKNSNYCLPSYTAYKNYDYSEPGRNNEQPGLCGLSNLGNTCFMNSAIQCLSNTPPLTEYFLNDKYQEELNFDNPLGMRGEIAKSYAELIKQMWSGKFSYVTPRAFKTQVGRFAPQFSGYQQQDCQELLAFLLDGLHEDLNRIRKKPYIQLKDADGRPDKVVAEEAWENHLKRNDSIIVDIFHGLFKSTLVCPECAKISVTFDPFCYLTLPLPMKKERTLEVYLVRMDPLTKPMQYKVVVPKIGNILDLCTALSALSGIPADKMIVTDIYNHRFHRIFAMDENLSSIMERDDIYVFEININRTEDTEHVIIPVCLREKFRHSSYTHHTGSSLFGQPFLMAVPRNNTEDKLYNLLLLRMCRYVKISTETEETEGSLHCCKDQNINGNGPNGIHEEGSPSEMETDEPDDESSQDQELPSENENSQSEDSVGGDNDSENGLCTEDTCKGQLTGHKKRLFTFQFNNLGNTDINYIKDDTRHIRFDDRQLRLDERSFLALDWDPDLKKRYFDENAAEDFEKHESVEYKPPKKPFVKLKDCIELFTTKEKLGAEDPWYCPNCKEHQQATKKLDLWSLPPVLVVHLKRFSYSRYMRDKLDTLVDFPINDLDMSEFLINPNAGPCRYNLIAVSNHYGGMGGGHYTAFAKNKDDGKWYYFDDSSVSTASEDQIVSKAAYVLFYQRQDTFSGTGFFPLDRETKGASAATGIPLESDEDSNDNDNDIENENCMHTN
How it was run: as §1

USP16 = USP16 (UniProt Q9Y5T5)
How it was run: as §1

Measured: log2 ratio of Biotin-Ahx-Ub-VS probe labelling

Sequence of USP10 (Q14694 whole entry): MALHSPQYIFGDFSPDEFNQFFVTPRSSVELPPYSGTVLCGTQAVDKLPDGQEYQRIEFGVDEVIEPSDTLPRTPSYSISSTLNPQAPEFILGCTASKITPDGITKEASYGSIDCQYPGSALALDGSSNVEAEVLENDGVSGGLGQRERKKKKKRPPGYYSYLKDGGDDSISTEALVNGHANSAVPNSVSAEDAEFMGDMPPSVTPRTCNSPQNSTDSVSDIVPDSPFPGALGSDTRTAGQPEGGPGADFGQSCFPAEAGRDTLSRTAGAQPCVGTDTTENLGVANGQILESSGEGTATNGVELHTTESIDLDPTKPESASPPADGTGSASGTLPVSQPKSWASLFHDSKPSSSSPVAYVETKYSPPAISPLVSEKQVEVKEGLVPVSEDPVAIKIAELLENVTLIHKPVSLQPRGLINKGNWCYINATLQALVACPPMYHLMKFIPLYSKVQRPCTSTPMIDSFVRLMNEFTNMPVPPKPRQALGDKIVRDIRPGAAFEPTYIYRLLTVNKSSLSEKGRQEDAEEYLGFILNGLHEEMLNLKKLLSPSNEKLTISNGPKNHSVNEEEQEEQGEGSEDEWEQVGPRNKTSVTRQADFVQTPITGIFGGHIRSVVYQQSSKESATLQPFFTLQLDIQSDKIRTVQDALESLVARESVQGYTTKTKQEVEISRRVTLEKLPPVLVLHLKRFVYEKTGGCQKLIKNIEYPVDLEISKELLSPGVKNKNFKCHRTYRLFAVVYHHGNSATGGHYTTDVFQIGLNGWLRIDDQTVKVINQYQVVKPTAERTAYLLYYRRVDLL
Sequence of UCHL1 (P09936 whole entry, looked up): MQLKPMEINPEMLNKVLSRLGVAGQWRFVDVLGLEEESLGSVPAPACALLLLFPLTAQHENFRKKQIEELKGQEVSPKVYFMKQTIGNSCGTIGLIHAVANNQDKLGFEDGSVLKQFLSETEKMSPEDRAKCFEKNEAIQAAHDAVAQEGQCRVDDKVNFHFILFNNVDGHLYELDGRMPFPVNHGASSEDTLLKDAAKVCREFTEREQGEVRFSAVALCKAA
Sequence of USP16 (Q9Y5T5 whole entry, looked up): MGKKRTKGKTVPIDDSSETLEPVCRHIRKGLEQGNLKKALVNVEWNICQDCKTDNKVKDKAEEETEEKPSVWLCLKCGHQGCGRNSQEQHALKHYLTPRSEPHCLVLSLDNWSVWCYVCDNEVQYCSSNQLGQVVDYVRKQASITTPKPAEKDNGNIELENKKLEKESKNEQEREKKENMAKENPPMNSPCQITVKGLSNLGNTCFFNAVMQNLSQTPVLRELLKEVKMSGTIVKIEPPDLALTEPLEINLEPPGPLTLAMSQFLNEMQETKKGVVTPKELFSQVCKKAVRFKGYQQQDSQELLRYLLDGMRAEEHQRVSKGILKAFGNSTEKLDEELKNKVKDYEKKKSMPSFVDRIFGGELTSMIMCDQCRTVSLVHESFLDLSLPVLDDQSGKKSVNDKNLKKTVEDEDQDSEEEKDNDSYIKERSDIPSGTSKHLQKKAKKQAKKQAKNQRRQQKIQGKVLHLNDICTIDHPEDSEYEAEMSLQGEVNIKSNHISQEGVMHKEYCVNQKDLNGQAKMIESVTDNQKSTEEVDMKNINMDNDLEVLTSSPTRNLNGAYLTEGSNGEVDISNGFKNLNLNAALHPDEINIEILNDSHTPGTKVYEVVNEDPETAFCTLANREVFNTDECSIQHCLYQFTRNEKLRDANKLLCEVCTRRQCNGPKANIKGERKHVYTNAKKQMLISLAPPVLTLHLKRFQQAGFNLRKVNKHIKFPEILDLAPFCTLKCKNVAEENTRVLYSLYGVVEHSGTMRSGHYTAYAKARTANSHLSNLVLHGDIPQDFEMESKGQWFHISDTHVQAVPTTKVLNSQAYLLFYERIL

Cc1cc(CC(C)NC(=O)CCl)n[nH]1 (stereo not given)
inactive: OTUD6B -0.0562 | OTUD7B -0.54 | PRPF8 -0.109 | PSMD7 -0.276 | UCHL1 -0.533 | UCHL3 -0.222 | UCHL5 -0.292 | USP10 -0.0255 | USP15 -0.325 | USP16 0.186
